Experimental data taken from PubChem BioAssay (NCI).
Compounds without any hit were thinned out: in the full panel of roughly 83,000, 20% have a hit.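 Activity criterion: percent growth below 10, measured after cells in 96-well plates were exposed to a single compound concentration for 48 hours.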 A number with no mark means an inactive call. Activity calls are given as the source filed them.

Experiments:
Test in all cases: NCI-60 one-dose screen, 48 h (100 = growth as untreated, 0 = no growth, -100 = all killed)
Settings in all cases: 10 µM unless noted
SR leukemia = system: SR leukemia
RPMI-8226 leukemia = system: RPMI-8226 leukemia
OVCAR-8 ovarian = system: OVCAR-8 ovarian
OVCAR-5 ovarian = system: OVCAR-5 ovarian
OVCAR-4 ovarian = system: OVCAR-4 ovarian
SK-OV-3 ovarian = system: SK-OV-3 ovarian
IGROV1 ovarian = system: IGROV1 ovarian
OVCAR-3 ovarian = system: OVCAR-3 ovarian
HS 578T breast = system: HS 578T breast
NCI/ADR-RES ovarian = system: NCI/ADR-RES ovarian
T-47D breast = system: T-47D breast
BT-549 breast = system: BT-549 breast
MDA-MB-435 melanoma = system: MDA-MB-435 melanoma
SW-620 colon = system: SW-620 colon
MCF7 breast = system: MCF7 breast
HCT-116 colon = system: HCT-116 colon
HCC-2998 colon = system: HCC-2998 colon
KM12 colon = system: KM12 colon

| SMILES | growth (SR leukemia) | growth (RPMI-8226 leukemia) | growth (OVCAR-8 ovarian) | growth (OVCAR-5 ovarian) | growth (OVCAR-4 ovarian) | growth (SK-OV-3 ovarian) [%] | growth (IGROV1 ovarian) | growth (OVCAR-3 ovarian) | growth (HS 578T breast) | growth (NCI/ADR-RES ovarian) | growth (T-47D breast) | growth (BT-549 breast) | growth (MDA-MB-435 melanoma) | growth (SW-620 colon) | growth (MCF7 breast) | growth (HCT-116 colon) | growth (HCC-2998 colon) | growth (KM12 colon) |
| --- | --- | --- | --- | --- | --- | --- | --- | --- | --- | --- | --- | --- | --- | --- | --- | --- | --- | --- |
| COc1ccc(C(=O)Cn2c(C(=O)c3ccccc3)nc3ccccc32)cc1 | 13% | -6.46% (active) | 49.3% | 62% | 40.4% | 73 | 10.1% | 5.28% (active) | -7.32% (active) | -28.3% (active) | 38.1% | 51.7% | -43.3% (active) | 10.6% | 17.5% | 15.7% | 26.5% | 20.4% |
| O=S(=O)(NCCNc1nccc(-c2c(-c3cccc(F)c3)nc3sccn23)n1)c1ccc(Br)cc1 | 31.7% | 58% | 45.5% | 83.6% | 47% | 77.3 | 8.47% (active) | 62.4% | 63.6% | 61.8% | 30.5% | 63.3% | 21.3% | 54.8% | 23.5% | 33.9% | 79.5% | 42.5% |
| O=C1Nc2cc(-c3ccc(NS(=O)(=O)c4ccccc4)cc3)ccc2/C1=C/c1ccc[nH]1 | 6.67% (active) | 77.8% | 97.1% | 52% | 68.7% | 79.1 | 93.1% | 108% | 97.7% | 92.6% | 18.5% | 24.6% | 88.2% | 84.9% | 6.53% (active) | 82% | 91.6% | 46.7% |
| Cc1ccc(/C=C(/C#N)n2nnc3cccc(F)c32)cc1 | 9.82% (active) | -4.51% (active) | 8.47% (active) | 0.132% (active) | 23% | 27.8 | 17.6% | -53.2% (active) | -14.8% (active) | -33.1% (active) | 21.9% | 27.1% | -89.5% (active) | 1.87% (active) | 13.5% | 2.07% (active) | -32.1% (active) | -17.6% (active) |
| COc1cc(/C(C)=C(\c2ccc(Cl)cc2)c2ccc(OCCN(C)C)cc2)ccc1F | 0.487% (active) | 12.2% | 73.9% | 75.3% | 45.9% | 111 | 35.3% | 59.4% | 71.7% | 69.4% | 61.2% | 76.2% | 39.6% | 49.8% | 31.7% | 46.8% | 25.1% | 44% |
| Cc1nn(-c2ccccc2)c(Cl)c1/C=C/C(=O)c1ccc(F)cc1 | 4.28% (active) | -15.6% (active) | 86.4% | 97.4% | 93.1% | 110 | 104% | 102% | 114% | 93.2% | 82.5% | 92.9% | 87% | 64.7% | 41.5% | 51.1% | 107% | 84.9% |
| CCCCCN1C=C/C(=C\C(=O)N(C)c2ccccc2Br)c2ccccc21 | 74.3% | 73.6% | 88.7% | 96% | 83.5% | 94 | 98.5% | 97.4% | 96.8% | 100% | 77.3% | 116% | 99.4% | 97% | 94.3% | 87.2% | 102% | 98.4% |
| Cc1ccc(NC(=O)Cc2ccc(/C=C/C(=O)c3ncc[nH]3)cc2)cc1 | 7.24% (active) | -11.4% (active) | 8.42% (active) | 64.2% | 58% | 84.4 | 57.6% | 15.3% | 42.9% | 38.3% | 38.9% | 48.9% | 28.7% | 11.7% | 14.5% | 8.97% (active) | 98% | 11.3% |
| C/C(=N\Nc1cc(C)nc2ccc(Br)cc12)c1ccc([N+](=O)[O-])cc1 | 1.78% (active) | 27.5% | 50.8% | 111% | 47% | 84.1 | 53.4% | 26.8% | 96.8% | 81.1% | 62% | 105% | 72.6% | 49.3% | 43.9% | 13.3% | 55.8% | 75.5% |
| O=C(Nc1cccc(C2=NCCN2)c1)c1ccc(-c2ccc(C(=O)Nc3cccc(C4=NCCN4)c3)cc2)cc1 | 72.4% | 24.8% | 80.7% | 88.5% | 96.6% | 111 | 88.7% | 121% | 97.6% | 104% | 58.5% | 93.4% | 57.4% | 69.2% | 18.5% | 72.7% | 81.1% | 60.4% |
| COc1cc2c3c(c4c5ccccc5[nH]c4c2c(OC)c1OC)C(=O)N(CCN1CCOCC1)C3=O | 21.5% | 39.5% | 31% | 99.7% | 70% | 83.2 | 53.9% | 76.4% | 66.6% | 45.8% | 66% | 73.5% | 73.9% | 32.4% | 32% | 19.7% | 69.5% | 61% |
| C=C1C(=O)O[C@H]2[C@H]1CC/C(CNC(=O)C(C)c1ccc(CC(C)C)cc1)=C\CC[C@@]1(C)O[C@@H]21 (stereo partly specified) | 8.13% (active) | -21% (active) | -32.5% (active) | 57.3% | 29.3% | 88.1 | -36% (active) | -87.9% (active) | 25.4% | 55.3% | -46.3% (active) | -39.5% (active) | 0.546% (active) | -59% (active) | 4.24% (active) | -87.8% (active) | -5.64% (active) | 57.8% |
| CC(C)(C)c1cc(/C=N/NC(=O)c2ccccc2NC(=O)c2cccs2)c(O)c(C(C)(C)C)c1 | -27.2% (active) | 32.5% | 10.1% | 67.7% | -34.6% (active) | 31.8 | 36.3% | 6.92% (active) | 71.5% | 18.8% | 29.4% | 57.4% | 51.8% | 17.1% | 18.1% | 9.85% (active) | 30.9% | 25.6% |
| CCOC(=O)c1cc(C#N)n2ccc3ccccc3c12 | 115% | 111% | 100% | 94.2% | 95.3% | 36.5 | 99.7% | 102% | 112% | 102% | 104% | 113% | 99.1% | 97.9% | 95.7% | 108% | 106% | 100% |
| C=C1C(=O)O[C@H]2[C@H]1CC/C(CNC(=O)CCc1ccc(OC)cc1)=C\CC[C@@]1(C)O[C@@H]21 | 14.3% | 51.4% | 39.2% | 82% | 80% | 103 | 61.7% | 30.6% | 86.4% | 95.4% | 40.8% | 43.1% | 14.3% | 19% | 33.5% | 19.8% | 97.5% | 97.4% |
| Cn1c(-c2c(N)n(CCCN3CCOCC3)c3nc(C#N)c(C#N)nc23)nc2ccccc21 | -57.7% (active) | 5.09% (active) | 48.1% | 82% | 73.7% | 93.6 | 65.6% | 65.5% | 94.3% | 78.6% | 49.9% | 35.6% | 79.3% | 39.7% | 52.9% | 22.7% | 80% | 75.6% |
| CC(=O)[C@@H]1CC[C@]2(CO)CC[C@]3(C)[C@H](CC[C@@H]4[C@@]5(C)CCCNC(C)(C)[C@@H]5CC[C@]43C)[C@@H]12 | 86.8% | 98.6% | 105% | 102% | 101% | 122 | 99.1% | 97.2% | 96.1% | 96.4% | 103% | 101% | 96.8% | 103% | 87.1% | 94.3% | 101% | 101% |
